In ChEMBL document CHEMBL3988442, “University of Dundee, Small-Polar-MMV Screening Library” (2021):

Biological target: T1, Methionyl-tRNA synthetase, putative (Leishmania donovani (strain BPK282A1)) (UniProt E9BF75)
T1 sequence (whole entry): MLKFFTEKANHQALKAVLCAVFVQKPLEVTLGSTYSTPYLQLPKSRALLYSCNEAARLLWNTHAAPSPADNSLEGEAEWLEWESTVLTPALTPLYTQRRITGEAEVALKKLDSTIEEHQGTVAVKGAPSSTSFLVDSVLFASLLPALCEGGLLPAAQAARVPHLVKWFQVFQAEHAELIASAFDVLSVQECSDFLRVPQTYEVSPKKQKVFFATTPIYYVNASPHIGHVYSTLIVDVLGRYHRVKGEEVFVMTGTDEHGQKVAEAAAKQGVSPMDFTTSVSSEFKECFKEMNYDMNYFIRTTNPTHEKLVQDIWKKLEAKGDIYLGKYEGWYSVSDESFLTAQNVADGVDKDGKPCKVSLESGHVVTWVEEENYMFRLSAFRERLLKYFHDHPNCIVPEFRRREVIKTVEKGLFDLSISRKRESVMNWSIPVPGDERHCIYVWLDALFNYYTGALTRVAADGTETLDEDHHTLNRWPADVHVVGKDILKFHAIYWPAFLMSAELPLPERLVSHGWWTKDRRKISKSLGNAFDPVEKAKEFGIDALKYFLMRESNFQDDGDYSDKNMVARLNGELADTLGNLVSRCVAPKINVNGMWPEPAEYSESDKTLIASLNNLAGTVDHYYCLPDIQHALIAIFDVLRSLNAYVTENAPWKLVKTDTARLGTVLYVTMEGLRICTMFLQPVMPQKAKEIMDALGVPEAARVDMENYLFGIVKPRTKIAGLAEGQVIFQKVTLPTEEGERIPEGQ
Experiment: Leishmania donovani Methionine tRNA synthetase (LdMetRS):v7. Dose response assay
Type: functional
Set-up: conc 80 nM, time 150 minutes

## CCc1cc2c(NCCCN(C)C)nc(-c3ccccc3)nc2s1
MAX_EFFECT 10.07371007
  PXC50: < 4
MAX_EFFECT 10.55276382
  PXC50: < 4

## Cn1cc(CN2CCC(F)(F)C3(CCN(c4ncccn4)C3)C2)cn1 (stereo not given)
MAX_EFFECT -0.938967136
  PXC50: < 4
MAX_EFFECT -2.777777778
  PXC50: < 4

## COCCNc1nc(-c2cccnc2)nc2sc(C)c(C)c12
BOTTOM 0.74162584, HILLSLOPE 1.235225767, MAX_EFFECT 62.1761658, TOP 100.0
  PXC50: 4.17
BOTTOM 1.893882354, HILLSLOPE 1.640156685, MAX_EFFECT 57.9787234, TOP 75.89886764
  PXC50: 4.31

## CS(=O)(=O)N1CCN(c2ccc3ccc(C(=O)NCCS(=O)(=O)N4CCOCC4)cn23)CC1
BOTTOM 0.75923045, HILLSLOPE 2.636958023, MAX_EFFECT 55.02392344, TOP 52.30756256
  PXC50: 5
BOTTOM 6.938223691, HILLSLOPE 3.502169957, MAX_EFFECT 60.32906764, TOP 60.07357055
  PXC50: 4.85

## Nc1noc2ccc(-c3cnc4ccc(NCc5cccnc5)nn34)cc12
MAX_EFFECT 15.26717557
  PXC50: < 4
MAX_EFFECT 15.78947368
  PXC50: < 4

## FC(F)(F)c1nc(N2CCCCCC2)nc2c1CCCCC2
MAX_EFFECT 4.325699746
  PXC50: < 4
MAX_EFFECT 5.793450882
  PXC50: < 4

## CS(=O)(=O)N1CCN(CC2OB(O)c3ccccc32)CC1 (stereo not given)
MAX_EFFECT 11.13207547
  PXC50: < 4
MAX_EFFECT 15.06849315
  PXC50: < 4

## CCN(CC)c1ccc2ccc(C(=O)N(CCOC)CCOC)cn12
MAX_EFFECT 40.55555556
  PXC50: < 4
MAX_EFFECT 42.72300469
  PXC50: < 4

## CC(O)CNc1nc(CN2CCCCC2)nc2sc3c(c12)CCCC3 (stereo not given)
MAX_EFFECT 8.108108108
  PXC50: < 4
MAX_EFFECT 9.547738693
  PXC50: < 4

## OC1CN(c2nc(C3CC3)nc3sc4c(c23)CCCC4)C1
MAX_EFFECT 6.914893617
  PXC50: < 4
MAX_EFFECT 8.808290155
  PXC50: < 4

## Cc1nc(NCCS(N)(=O)=O)c2c(-c3ccccc3)csc2n1
MAX_EFFECT 6.870229008
  PXC50: < 4
MAX_EFFECT 12.34256927
  PXC50: < 4

## CCc1nc(NCCCC(=O)O)c2c3c(sc2n1)CCC3
MAX_EFFECT 7.808564232
  PXC50: < 4
MAX_EFFECT 8.905852417
  PXC50: < 4

## CC(C)C[C@H](N)COc1ccccc1-c1ccn(C)n1
MAX_EFFECT 7.660455487
  PXC50: < 4
MAX_EFFECT 10.87420043
  PXC50: < 4

## Cc1nc(N(C)CC(=O)NC2CC2)c2c3c(sc2n1)CCCC3
MAX_EFFECT 4.761904762
  PXC50: < 4
MAX_EFFECT 5.333333333
  PXC50: < 4

## CS(=O)(=O)N1CCN(c2ccc3c(F)cc(C(=O)NC4CCCC4)cn23)CC1
MAX_EFFECT 12.5
  PXC50: < 4
MAX_EFFECT 15.35087719
  PXC50: < 4

## Nc1nc(CSc2ncccn2)nc2sc3c(c12)CCCC3
MAX_EFFECT 24.53333333
  PXC50: < 4
MAX_EFFECT 26.98412698
  PXC50: < 4

## Nc1noc2ccc(-c3cnc4ccc(NCCN5CCS(=O)(=O)CC5)nn34)cc12
MAX_EFFECT 6.106870229
  PXC50: < 4
MAX_EFFECT 10.52631579
  PXC50: < 4

## COc1ccc(-c2cc(C(F)(F)F)nc(N3CCCC3)n2)cc1
MAX_EFFECT 5.85106383
  PXC50: < 4
MAX_EFFECT 7.772020725
  PXC50: < 4

## COc1cccc(-c2cc(C(F)(F)F)nc(N3CCCC3)n2)c1
MAX_EFFECT 5.303030303
  PXC50: < 4
MAX_EFFECT 7.142857143
  PXC50: < 4

## Cc1nc(N(C)CC(=O)Nc2cc(C)on2)c2c3c(sc2n1)CCC3
MAX_EFFECT 9.844559585
  PXC50: < 4
MAX_EFFECT 10.63829787
  PXC50: < 4

## FC(F)(F)c1nc(N2CCCC2)nc2c1CCCCC2
MAX_EFFECT 2.290076336
  PXC50: < 4
MAX_EFFECT 5.793450882
  PXC50: < 4

## CC(=O)N[C@H](COc1cccc(F)c1Oc1ccc(Cl)cc1)CC(C)C
MAX_EFFECT 3.105590062
  PXC50: < 4
MAX_EFFECT 4.051172708
  PXC50: < 4

## Cc1nc(N(C)CC(=O)N(C)C)c2c3c(sc2n1)CCC3
MAX_EFFECT 0.0
  PXC50: < 4
MAX_EFFECT 1.058201058
  PXC50: < 4

## CS(=O)(=O)Nc1cccc2c(=O)cc(C(=O)NCC3(O)CCCCC3)oc12
MAX_EFFECT 2.53968254
  PXC50: < 4
MAX_EFFECT 4.743083004
  PXC50: < 4

## Cc1nc(N(C)CCC(=O)O)c2cc(-c3ccccc3)sc2n1
MAX_EFFECT 10.96256684
  PXC50: < 4
MAX_EFFECT 15.76086957
  PXC50: < 4

## CC(C)C[C@@H](COc1cccc(F)c1Oc1ccc(Cl)cc1)N(C)C
MAX_EFFECT 6.418219462
  PXC50: < 4
MAX_EFFECT 11.30063966
  PXC50: < 4

## CN1CCN(c2ccc3ccc(C(=O)N4CCCCO4)cn23)CC1
MAX_EFFECT 12.20657277
  PXC50: < 4
MAX_EFFECT 19.44444444
  PXC50: < 4

## O=C(NCC1(O)CCCCC1)c1cc(=O)c2cc[nH]c(=O)c2o1
MAX_EFFECT 6.333973129
  PXC50: < 4
MAX_EFFECT 9.409888357
  PXC50: < 4

## Cc1nc(NCCNC(=O)c2ccccc2)c2c3c(sc2n1)CCCC3
MAX_EFFECT 14.39393939
  PXC50: < 4
MAX_EFFECT 19.3877551
  PXC50: < 4

## Cc1cc(C(F)(F)F)nc(NCCc2ccccc2)n1
MAX_EFFECT 6.557377049
  PXC50: < 4
MAX_EFFECT 10.16042781
  PXC50: < 4
